What all share (experiment): DAPPL (digital affinity profiling via proximity ligation, sequencing); 10 mM Tris-HCl pH 7.5, 50 mM NaCl, 1 mM DTT, 4% glycerol, room temperature, 30 min; GST-TFs on glutathione beads, 16-mer random dsDNA library, 0.1% formaldehyde crosslink after washing; high values mean tight binding
What all share (settings): protein: recombinant; tags: N-terminal GST; dsDNA, one strand shown

The target of one assay is T1, FLI1 (Homo sapiens, UniProt Q01543 1-452).
T1 sequence: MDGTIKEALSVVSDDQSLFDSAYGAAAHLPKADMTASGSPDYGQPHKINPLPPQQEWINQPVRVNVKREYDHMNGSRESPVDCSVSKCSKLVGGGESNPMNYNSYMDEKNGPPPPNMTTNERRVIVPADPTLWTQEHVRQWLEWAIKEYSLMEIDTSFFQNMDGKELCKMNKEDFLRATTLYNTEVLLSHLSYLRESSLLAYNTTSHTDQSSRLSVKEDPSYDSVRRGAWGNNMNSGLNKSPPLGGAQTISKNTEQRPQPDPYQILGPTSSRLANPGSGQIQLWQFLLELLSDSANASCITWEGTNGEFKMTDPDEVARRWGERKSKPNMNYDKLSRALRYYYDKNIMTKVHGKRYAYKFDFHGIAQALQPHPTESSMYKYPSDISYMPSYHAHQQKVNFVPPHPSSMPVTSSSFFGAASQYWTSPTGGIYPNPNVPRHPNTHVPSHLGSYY
A digest of the protocol: (§1)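 A tag-only sample was pooled with DNA-barcoded human transcription factors that had been expressed in yeast as GST fusions and captured on glutathione beads. The pools were incubated for 30 min at room temperature with 200 nmole of a random double-stranded 16-mer DNA library in Tris/NaCl/DTT/glycerol buffer, then washed, crosslinked with 0.1% formaldehyde, proximity-ligated (BsaI/T4 ligase, 1 h, 37 °C), PCR-amplified and sequenced on an Illumina NextSeq500. Binding signal is each hexamer's read frequency for a factor divided by its frequency for the tag-only sample.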

The target of another assay is T2, ELK1 (Homo sapiens, UniProt P19419 1-428).
T2 sequence: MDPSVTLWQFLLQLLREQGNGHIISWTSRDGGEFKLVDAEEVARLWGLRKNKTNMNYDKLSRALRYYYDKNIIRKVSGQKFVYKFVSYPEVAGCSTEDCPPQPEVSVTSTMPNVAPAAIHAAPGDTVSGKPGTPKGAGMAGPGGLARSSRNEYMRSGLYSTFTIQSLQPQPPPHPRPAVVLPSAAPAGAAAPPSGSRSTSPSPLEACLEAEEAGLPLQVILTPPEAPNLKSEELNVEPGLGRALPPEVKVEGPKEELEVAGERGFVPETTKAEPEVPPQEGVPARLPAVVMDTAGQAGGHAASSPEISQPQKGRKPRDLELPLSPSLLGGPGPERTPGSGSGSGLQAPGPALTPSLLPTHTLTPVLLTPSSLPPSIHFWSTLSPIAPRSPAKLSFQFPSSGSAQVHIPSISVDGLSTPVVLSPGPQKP
A digest of the protocol:
as §1

The next assay has as its target T3, GABPA (Homo sapiens, UniProt Q06546 1-454).
T3 sequence: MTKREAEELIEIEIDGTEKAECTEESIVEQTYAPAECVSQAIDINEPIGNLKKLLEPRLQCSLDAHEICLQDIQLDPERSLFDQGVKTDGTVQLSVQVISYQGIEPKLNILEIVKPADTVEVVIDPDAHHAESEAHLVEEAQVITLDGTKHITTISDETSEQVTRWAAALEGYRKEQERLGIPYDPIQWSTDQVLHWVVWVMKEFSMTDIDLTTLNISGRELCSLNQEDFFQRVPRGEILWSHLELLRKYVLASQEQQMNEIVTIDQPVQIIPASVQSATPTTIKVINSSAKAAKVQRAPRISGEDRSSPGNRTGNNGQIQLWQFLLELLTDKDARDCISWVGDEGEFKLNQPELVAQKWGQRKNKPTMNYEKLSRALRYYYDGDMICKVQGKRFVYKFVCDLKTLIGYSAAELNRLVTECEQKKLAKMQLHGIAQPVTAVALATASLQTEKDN
The method in brief:
as §1

A further assay deals with T4, ERG (Homo sapiens, UniProt P11308 1-479).
T4 sequence: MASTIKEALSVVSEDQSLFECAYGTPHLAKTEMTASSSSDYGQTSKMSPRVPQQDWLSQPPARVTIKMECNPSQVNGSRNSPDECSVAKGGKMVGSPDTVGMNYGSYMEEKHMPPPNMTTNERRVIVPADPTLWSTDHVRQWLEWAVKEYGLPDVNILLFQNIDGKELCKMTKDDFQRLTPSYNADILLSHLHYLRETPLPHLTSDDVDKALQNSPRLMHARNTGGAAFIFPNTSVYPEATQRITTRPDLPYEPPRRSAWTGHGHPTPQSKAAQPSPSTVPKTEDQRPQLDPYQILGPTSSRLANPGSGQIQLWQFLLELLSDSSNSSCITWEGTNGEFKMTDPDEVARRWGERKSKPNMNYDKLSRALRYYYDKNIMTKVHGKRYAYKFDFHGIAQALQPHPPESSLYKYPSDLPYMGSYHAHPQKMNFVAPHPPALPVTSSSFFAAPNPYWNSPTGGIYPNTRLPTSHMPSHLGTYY
A digest of the protocol:
as §1

For another assay, the target named is ELF1 (Homo sapiens, UniProt P32519 1-619). The method in brief: as §1
The target of another assay is T5, EHF (Homo sapiens, UniProt Q9NZC4 1-300).
T5 sequence: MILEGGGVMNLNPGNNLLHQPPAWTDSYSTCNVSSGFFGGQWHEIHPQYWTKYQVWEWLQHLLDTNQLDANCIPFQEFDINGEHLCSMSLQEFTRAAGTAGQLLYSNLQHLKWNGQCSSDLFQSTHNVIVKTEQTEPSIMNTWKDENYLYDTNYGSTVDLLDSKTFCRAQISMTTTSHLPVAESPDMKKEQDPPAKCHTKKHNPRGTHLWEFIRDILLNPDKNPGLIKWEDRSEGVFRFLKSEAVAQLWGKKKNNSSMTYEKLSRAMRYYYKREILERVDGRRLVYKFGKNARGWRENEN
The method in brief:
as §1

A further assay addresses SPI1 (Homo sapiens, UniProt P17947 1-270). The method in brief: as §1
The target of the next assay is SPIB (Homo sapiens, UniProt Q01892 1-262). A digest of the protocol:
as §1

For the next assay, the target named is T6, FEV (Homo sapiens, UniProt Q99581 1-238).
T6 sequence: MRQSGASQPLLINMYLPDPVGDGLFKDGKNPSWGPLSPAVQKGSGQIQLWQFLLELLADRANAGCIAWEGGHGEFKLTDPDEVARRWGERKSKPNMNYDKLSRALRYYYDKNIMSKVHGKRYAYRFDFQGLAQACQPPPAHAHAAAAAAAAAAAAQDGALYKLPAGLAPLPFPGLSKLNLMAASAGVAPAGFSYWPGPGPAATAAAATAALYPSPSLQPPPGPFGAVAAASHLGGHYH
The method in brief:
as §1

In another assay the target is ETV5 (Homo sapiens, UniProt P41161 1-510). A digest of the protocol:
as §1

The next assay deals with ELF4 (Homo sapiens, UniProt Q99607 1-663). A digest of the protocol: as §1
In a further assay the target is ETV1 (Homo sapiens, UniProt P50549 1-477). The method in brief: as §1
The next assay concerns the target T7, ERF (Homo sapiens, UniProt P50548 1-548).
T7 sequence: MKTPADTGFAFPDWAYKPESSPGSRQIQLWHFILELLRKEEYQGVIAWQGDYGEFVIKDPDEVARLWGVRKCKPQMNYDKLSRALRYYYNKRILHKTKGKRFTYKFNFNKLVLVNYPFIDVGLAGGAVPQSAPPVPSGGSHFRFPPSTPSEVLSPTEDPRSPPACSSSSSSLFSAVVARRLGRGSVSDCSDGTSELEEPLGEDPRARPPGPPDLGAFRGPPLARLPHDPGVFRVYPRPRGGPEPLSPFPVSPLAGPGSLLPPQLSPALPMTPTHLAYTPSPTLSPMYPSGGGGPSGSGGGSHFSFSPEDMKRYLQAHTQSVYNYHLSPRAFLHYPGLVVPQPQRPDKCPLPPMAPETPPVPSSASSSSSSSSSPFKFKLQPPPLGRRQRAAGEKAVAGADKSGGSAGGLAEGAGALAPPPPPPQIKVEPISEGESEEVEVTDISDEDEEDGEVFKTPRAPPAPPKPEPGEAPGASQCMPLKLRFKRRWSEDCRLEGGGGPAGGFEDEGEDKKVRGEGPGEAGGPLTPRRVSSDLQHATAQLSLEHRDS
A digest of the protocol:
as §1

The target of the next assay is T8, ETV3L (Homo sapiens, UniProt Q6ZN32 1-361).
T8 sequence: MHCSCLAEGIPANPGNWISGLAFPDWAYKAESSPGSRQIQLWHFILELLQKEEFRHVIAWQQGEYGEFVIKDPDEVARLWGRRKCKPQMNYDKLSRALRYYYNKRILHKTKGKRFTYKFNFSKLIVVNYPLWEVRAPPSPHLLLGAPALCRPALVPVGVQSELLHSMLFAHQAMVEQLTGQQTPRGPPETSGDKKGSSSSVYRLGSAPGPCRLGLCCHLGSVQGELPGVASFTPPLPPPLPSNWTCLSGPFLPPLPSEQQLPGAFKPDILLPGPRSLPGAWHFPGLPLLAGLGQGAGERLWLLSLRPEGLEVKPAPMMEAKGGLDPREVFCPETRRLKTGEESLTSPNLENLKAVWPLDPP
A digest of the protocol:
as §1

Another assay concerns the target T9, ETS2 (Homo sapiens, UniProt P15036 1-469).
T9 sequence: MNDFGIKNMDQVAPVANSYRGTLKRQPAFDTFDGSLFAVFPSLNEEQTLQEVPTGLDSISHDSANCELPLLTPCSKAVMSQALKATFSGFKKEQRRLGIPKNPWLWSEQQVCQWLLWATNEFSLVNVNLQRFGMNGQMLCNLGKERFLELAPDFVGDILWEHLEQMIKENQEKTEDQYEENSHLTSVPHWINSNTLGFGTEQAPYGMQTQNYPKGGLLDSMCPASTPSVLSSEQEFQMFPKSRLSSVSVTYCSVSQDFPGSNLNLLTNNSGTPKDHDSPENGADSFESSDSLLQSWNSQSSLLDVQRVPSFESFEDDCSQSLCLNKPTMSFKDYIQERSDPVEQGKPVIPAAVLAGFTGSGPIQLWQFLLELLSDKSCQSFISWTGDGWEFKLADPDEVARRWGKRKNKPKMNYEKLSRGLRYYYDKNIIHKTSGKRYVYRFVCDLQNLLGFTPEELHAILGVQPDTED
A digest of the protocol:
as §1

A further assay addresses T10, SPDEF (Homo sapiens, UniProt O95238 1-335).
T10 sequence: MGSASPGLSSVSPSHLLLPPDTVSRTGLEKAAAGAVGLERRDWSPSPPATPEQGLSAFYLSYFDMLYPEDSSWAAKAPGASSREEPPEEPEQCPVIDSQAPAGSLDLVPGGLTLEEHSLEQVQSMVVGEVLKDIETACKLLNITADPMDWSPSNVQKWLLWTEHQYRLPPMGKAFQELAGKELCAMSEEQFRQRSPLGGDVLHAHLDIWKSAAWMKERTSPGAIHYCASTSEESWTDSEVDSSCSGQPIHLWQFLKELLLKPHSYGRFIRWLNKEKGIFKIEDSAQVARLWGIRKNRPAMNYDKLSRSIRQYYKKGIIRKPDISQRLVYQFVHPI
The method in brief: as §1

Another assay has as its target T11, ELF5 (Homo sapiens, UniProt Q9UKW6-2 1-255).
T11 sequence: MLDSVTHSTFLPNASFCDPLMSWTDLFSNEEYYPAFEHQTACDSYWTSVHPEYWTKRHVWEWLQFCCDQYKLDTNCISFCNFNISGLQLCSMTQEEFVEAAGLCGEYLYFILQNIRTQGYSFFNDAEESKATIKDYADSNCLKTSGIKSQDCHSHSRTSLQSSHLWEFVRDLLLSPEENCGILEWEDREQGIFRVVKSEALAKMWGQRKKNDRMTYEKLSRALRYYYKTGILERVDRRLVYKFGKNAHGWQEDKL
The method in brief: as §1

A further assay deals with T12, ETV3 (Homo sapiens, UniProt P41162-2 1-143).
T12 sequence: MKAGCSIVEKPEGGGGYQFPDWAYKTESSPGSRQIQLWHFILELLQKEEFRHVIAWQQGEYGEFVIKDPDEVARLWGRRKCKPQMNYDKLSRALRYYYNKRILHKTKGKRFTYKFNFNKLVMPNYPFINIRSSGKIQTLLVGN
The method in brief: as §1

Another assay addresses ETV6 (Homo sapiens, UniProt P41212 1-452). The method in brief: as §1

ETV6, sequence (P41212 whole entry): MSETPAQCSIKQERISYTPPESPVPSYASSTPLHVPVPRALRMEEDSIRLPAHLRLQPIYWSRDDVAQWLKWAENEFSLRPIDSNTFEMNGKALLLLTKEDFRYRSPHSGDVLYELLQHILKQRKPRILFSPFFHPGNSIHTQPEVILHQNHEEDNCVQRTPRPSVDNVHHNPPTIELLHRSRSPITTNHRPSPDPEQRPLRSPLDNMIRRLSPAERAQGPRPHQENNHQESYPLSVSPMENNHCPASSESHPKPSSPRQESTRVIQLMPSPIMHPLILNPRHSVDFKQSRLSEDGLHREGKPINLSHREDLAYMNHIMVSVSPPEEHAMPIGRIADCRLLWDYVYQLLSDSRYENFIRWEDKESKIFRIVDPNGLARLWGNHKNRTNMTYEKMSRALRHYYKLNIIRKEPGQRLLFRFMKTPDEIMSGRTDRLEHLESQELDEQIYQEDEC
ELF1, sequence (P32519 whole entry): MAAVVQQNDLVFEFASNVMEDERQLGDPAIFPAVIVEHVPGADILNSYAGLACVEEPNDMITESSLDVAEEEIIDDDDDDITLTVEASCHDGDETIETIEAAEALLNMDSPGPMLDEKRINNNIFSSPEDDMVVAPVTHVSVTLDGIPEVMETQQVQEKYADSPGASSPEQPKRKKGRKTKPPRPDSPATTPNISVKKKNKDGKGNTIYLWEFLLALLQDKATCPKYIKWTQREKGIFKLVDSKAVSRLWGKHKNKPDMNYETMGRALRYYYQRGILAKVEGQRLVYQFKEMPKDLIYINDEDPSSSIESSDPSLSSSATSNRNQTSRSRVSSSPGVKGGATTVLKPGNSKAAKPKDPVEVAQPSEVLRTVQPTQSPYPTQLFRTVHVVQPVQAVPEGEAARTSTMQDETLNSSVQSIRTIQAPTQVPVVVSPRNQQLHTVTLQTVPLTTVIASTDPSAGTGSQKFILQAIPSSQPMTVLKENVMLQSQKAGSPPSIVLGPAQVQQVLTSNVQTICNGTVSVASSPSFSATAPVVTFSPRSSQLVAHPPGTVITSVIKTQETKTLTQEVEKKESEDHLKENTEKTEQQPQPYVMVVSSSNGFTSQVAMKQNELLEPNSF
ELF4, sequence (Q99607 whole entry): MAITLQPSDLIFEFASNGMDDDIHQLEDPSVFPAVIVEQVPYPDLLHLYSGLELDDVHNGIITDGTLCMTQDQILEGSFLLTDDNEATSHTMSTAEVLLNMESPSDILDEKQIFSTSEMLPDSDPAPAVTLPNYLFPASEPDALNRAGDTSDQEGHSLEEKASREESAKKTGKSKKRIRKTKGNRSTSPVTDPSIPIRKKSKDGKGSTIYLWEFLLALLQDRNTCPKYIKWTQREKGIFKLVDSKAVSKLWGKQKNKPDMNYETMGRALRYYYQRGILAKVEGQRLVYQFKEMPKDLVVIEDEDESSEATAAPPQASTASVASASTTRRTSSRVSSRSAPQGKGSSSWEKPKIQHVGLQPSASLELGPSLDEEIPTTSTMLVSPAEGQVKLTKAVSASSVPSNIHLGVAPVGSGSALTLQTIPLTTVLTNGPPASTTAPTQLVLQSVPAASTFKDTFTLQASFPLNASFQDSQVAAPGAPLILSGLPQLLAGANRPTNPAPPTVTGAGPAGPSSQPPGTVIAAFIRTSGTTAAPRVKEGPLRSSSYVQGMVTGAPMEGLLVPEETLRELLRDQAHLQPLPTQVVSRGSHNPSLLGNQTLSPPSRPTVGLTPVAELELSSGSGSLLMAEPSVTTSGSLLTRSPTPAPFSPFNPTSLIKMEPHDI
ETV5, sequence (P41161 whole entry): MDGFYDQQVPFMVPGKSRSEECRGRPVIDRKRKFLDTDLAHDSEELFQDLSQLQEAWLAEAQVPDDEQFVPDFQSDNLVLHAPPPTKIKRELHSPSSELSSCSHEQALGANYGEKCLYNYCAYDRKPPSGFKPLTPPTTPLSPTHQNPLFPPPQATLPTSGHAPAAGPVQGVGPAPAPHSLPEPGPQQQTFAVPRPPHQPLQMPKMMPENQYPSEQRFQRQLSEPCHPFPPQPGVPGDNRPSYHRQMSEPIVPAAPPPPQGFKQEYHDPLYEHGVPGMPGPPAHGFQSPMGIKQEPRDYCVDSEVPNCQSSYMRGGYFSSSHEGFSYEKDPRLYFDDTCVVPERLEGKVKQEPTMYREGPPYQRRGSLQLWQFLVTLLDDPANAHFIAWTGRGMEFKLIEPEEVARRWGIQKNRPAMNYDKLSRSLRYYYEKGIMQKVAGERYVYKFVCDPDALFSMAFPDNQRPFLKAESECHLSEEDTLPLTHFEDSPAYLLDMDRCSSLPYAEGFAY
SPIB, sequence (Q01892 whole entry): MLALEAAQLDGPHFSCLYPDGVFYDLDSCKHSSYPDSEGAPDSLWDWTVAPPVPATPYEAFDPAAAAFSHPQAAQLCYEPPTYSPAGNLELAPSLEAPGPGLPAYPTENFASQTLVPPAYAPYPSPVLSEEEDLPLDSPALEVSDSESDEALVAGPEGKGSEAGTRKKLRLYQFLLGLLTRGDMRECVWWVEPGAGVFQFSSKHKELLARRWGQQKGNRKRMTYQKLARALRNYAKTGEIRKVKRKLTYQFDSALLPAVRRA
ETV1, sequence (P50549 whole entry): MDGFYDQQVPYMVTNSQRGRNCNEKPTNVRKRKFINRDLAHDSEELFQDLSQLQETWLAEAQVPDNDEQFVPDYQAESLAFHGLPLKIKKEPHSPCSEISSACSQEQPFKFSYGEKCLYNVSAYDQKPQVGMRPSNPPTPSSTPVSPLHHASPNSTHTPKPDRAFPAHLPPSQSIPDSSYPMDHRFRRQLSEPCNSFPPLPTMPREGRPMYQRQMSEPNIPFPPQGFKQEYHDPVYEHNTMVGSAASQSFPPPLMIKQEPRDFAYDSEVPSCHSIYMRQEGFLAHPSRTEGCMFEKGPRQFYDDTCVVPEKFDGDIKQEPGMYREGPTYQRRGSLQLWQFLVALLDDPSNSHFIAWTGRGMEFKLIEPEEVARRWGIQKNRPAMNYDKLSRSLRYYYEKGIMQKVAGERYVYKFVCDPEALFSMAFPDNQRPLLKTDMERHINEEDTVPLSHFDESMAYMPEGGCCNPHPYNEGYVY

Consider TCATAC, for which the binding signal is 1.08 fold enrichment (6-mer frequency, TF over GST control) with FLI1; 1.1 fold enrichment (6-mer frequency, TF over GST control) in the assay with ELK1; 1.09 fold enrichment (6-mer frequency, TF over GST control) in the assay with GABPA; 1.14 fold enrichment (6-mer frequency, TF over GST control) with ERG; 1.15 fold enrichment (6-mer frequency, TF over GST control) in the assay with ELF1; 1.02 fold enrichment (6-mer frequency, TF over GST control) with EHF. In addition, the binding signal with SPI1 is 1.13 fold enrichment (6-mer frequency, TF over GST control); with SPIB, 1.16 fold enrichment (6-mer frequency, TF over GST control); with FEV, 1.07 fold enrichment (6-mer frequency, TF over GST control); in the assay with ETV5, 1.02 fold enrichment (6-mer frequency, TF over GST control); with ELF4, 1.07 fold enrichment (6-mer frequency, TF over GST control); with ETV1, 1.14 fold enrichment (6-mer frequency, TF over GST control). In addition, the binding signal with ERF is 1.2 fold enrichment (6-mer frequency, TF over GST control); in the assay with ETV3L, 1.13 fold enrichment (6-mer frequency, TF over GST control); with ETS2, 1.06 fold enrichment (6-mer frequency, TF over GST control); with SPDEF it was 1.05 fold enrichment (6-mer frequency, TF over GST control); in the assay with ELF5 it was 1.09 fold enrichment (6-mer frequency, TF over GST control); in the assay with ETV3 it was 1.01 fold enrichment (6-mer frequency, TF over GST control). Moreover, the binding signal with ETV6 was 1.01 fold enrichment (6-mer frequency, TF over GST control).

The values above are taken from publication PMC7862700, “An all-to-all approach to the identification of sequence-specific readers for epigenetic DNA modifications on cytosine”.
